Shown are actives, neighbours in structure and some others; about 6.8% of the full set was active somewhere.
PINK1 expr mod – PINK1 expression modulation; PINK1 immunofluorescence, high-content cytometry, 24 h; Potency, µM (series often up to 76.6 µM), hits mostly activators; 0.2% of 410,000 active; AID 624263; active means well fitted activation curve with a large enough effect; inconclusive means small, poorly fitted or top-dose-only effect; cell line not stated here; further: nearly all actives have a fitted effect of over 65% in size
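Fluorescence from anti-PINK1 antibody, together with nuclear and cell stains, was scanned on a laser-scanning cytometer. Before staining, stable-line cells were incubated 24 hours with compounds at 5 concentrations; primary antibody 12 h at 10 degrees C.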
KB-3-1 cytotox – KB-3-1 parental cell cytotoxicity. 1.4% of 400,000 active. AID 1347075. Potency, µM (series often up to 46.1 µM), most hits filed as cytotoxic. KB-3-1 viability, CellTiter-Glo ATP luminescence, 72 h; further: nearly all actives have a fitted effect of over 60% in size
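KB-3-1 parental drug-naive adenocarcinoma cells in DMEM/10% FBS, incubated 72 h at 37 C with pin-transferred compounds across a concentration series. Viability by CellTiter-Glo luminescence; concentration-response curves fitted after normalization.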
KB-V1 MDR tox – KB-V1 MDR subline cytotoxicity. 3.4% of 400,000 active. Potency, µM (titrated, usually from 46.1 µM), most hits filed as cytotoxic. KB-V1 MDR cells viability, CellTiter-Glo, 72 h; further: nearly all actives have a fitted effect of over 60% in size
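Following 72 h at 37 degrees C with compound, KB-V1 cell viability was read by CellTiter-Glo luminescence, medium being phenol-red-free DMEM plus 10% FBS; concentration-response parameters came from normalized, curve-fitted qHTS data.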
SW480 rereplic – induces DNA re-replication in SW480 colon adenocarcinoma cells; Potency, µM (doses to about 46.1 µM), most hits filed as activators; 1.8% of 340,000 active; SW480 DNA re-replication, Hoechst DNA content imaging, 48 h; AID 624297; further: nearly all actives have a fitted effect of over 55% in size
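First, 250 cells per well were seeded. Next, compound or vehicle (23 nL) was pinned in, plates sat 48 hr at 37 C. Finally Hoechst was added for 40 min before fluorescence scanning.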
MCF10A rereplic – induces DNA re-replication in MCF 10a normal breast cells; MCF 10A DNA re-replication, Hoechst nuclear intensity, 48 h; Potency, µM (doses to about 46.1 µM), usual class: activators; 2.9% of 350,000 active; further: nearly all actives have a fitted effect of over 50% in size
PTAP TSG101 blk – blocks PTAP/TSG101 interaction to inhibit HIV-1 budding | Q99816 | Fluorescence polarization, FITC-PTAP peptide / Tsg101 binding | Potency, µM (doses to about 115 µM), most hits filed as inhibitors | 340,000 tested, under 10 active; active means well fitted inhibition curve with a large enough effect in the main read-out, with a control signal flat, not every such curve was filed as active; inconclusive means small, poorly fitted or top-dose-only effect, or effect the other way, or a change in a side signal; inactive means no such curve, though single readings can be large or run the other way
Target sequence (Q99816 whole entry, looked up): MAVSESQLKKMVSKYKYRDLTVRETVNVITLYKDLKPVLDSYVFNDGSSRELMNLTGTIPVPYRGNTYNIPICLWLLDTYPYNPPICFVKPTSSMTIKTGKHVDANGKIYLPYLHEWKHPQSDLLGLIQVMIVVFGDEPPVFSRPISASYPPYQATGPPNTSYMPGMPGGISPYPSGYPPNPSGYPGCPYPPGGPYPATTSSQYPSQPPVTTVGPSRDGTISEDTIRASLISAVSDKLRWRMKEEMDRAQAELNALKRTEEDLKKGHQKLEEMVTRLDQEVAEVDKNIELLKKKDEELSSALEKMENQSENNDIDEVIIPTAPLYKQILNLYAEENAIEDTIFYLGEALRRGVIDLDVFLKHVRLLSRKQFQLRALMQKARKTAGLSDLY
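Fluorescence polarization binding of Tsg101 binding domain (10 uM final) to FITC-labeled PTAP peptide (50 nM final) in HEPES pH 7.5 buffer with NaCl, Tween 20, EDTA, TCEP. Compounds added before peptide; binding 20 min at RT.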
Numbers stand for hits. Unless noted, the call rests on the fitted dose curve; in most records, active means well fitted curve in the direction sought with a large enough effect; inconclusive means small, poorly fitted or top-dose-only effect, or another doubt; inactive means no such curve, though single readings can be large; an effect the other way counts as inactive or inconclusive.

CCCCNc1c(-c2ccc(-c3ccc(OC)cc3)c(OC)c2)nc2ccccn12 was read as PINK1 expr mod inconclusive, KB-3-1 cytotox inconclusive, KB-V1 MDR tox inconclusive, SW480 rereplic inconclusive and MCF10A rereplic 21µM.
CC1(C)C2CCC1(CS(=O)(=O)Nc1ccc(S(=O)(=O)NC3CCCCC3)cc1)C(=O)C2 (stereo not drawn) was read as PINK1 expr mod inactive, KB-3-1 cytotox inactive, KB-V1 MDR tox 16.4µM, SW480 rereplic inactive, MCF10A rereplic inconclusive and PTAP TSG101 blk inactive.
For COc1ccc(CC(C#N)(CO)c2nc3ccccc3[nH]2)cc1 (stereo not drawn) the results were PINK1 expr mod inactive, KB-3-1 cytotox inconclusive, KB-V1 MDR tox inconclusive, SW480 rereplic 20.6µM, MCF10A rereplic inactive and PTAP TSG101 blk inactive.
COC(=O)c1ccc(C2C(C#N)=C(N)Oc3cc(N)ccc32)cc1 (stereo not drawn) was read as PINK1 expr mod inactive, KB-3-1 cytotox inactive, KB-V1 MDR tox inactive, SW480 rereplic inactive, MCF10A rereplic inactive and PTAP TSG101 blk inactive.
Screening Cc1ncc2c(c1CNC(=O)CN1CCCC1)CCN(C(=O)c1ccc(F)cc1F)C2 returned PINK1 expr mod inactive.
Screening Oc1c(Cl)cc(Cl)cc1/C=N/c1nccs1 returned PINK1 expr mod inactive, KB-3-1 cytotox inactive, KB-V1 MDR tox inactive, SW480 rereplic inactive, MCF10A rereplic 14.6µM and PTAP TSG101 blk inactive.
For O=C1c2cccc3cccc(c23)C(=O)N1OS(=O)(=O)c1ccc(Cl)cc1 the results were PINK1 expr mod inactive, KB-3-1 cytotox inactive, KB-V1 MDR tox inactive, SW480 rereplic inactive, MCF10A rereplic inactive and PTAP TSG101 blk inactive.
`CCOc1ccc(Nc2c(S(=O)(=O)c3ccc(Cl)cc3)cnc3ccc(OCC)cc23)cc1` gave PINK1 expr mod inactive, KB-3-1 cytotox inconclusive and KB-V1 MDR tox inconclusive.
For CC(C)c1ccc(S(=O)(=O)c2nnn3c2nc(N2CCN(C)CC2)c2sccc23)cc1 the results were PINK1 expr mod inactive, KB-3-1 cytotox inactive and KB-V1 MDR tox inactive.
`O=C1C(Nc2ccccc2)=CC(c2ccc(Br)cc2)N1c1ccccc1` (stereo not drawn) gave PINK1 expr mod inactive, KB-3-1 cytotox inactive and KB-V1 MDR tox inconclusive.
Screening COC(=O)c1c(NC(=O)CN2C(=O)NC3(CCCCC3C)C2=O)sc2c1CCC2 (stereo not drawn) returned PINK1 expr mod inactive, KB-3-1 cytotox 10µM, KB-V1 MDR tox inactive, SW480 rereplic inactive, MCF10A rereplic inactive and PTAP TSG101 blk inactive.
`Cc1cc(C)n2nc(C(=O)OCC(=O)N(C)Cc3ccccc3)nc2n1` gave PINK1 expr mod inactive, KB-3-1 cytotox inactive, KB-V1 MDR tox inactive, SW480 rereplic inactive, MCF10A rereplic inactive and PTAP TSG101 blk inactive.
Cc1ccc(CSc2ccc3nnc(-c4cccnc4)n3n2)cc1 was read as PINK1 expr mod inactive, KB-3-1 cytotox inactive, KB-V1 MDR tox inconclusive, SW480 rereplic inactive, MCF10A rereplic inactive and PTAP TSG101 blk inactive.
CCCCn1c(C2CC(=O)N(c3ccc(OCC)cc3)C2)nc2ccccc21 (stereo not drawn) was read as PINK1 expr mod inactive, KB-3-1 cytotox inactive and KB-V1 MDR tox inactive.
Screening COc1ccccc1CNC(=O)c1ccc2nc3[nH]c4ccccc4c3nc2c1 returned PINK1 expr mod inactive, KB-3-1 cytotox inconclusive, KB-V1 MDR tox inactive, SW480 rereplic inconclusive, MCF10A rereplic 18µM and PTAP TSG101 blk inactive.
CN(CCc1ccccc1)C(=O)c1ccc(NC(=O)Cc2ccc(NC(=O)C3CCCN(C(=O)C4CC4)C3)cc2)cc1 (stereo not drawn) was read as PINK1 expr mod inactive, KB-3-1 cytotox inconclusive, KB-V1 MDR tox inconclusive, SW480 rereplic 18µM, MCF10A rereplic inactive and PTAP TSG101 blk inactive.
`O=C(NCc1ccccc1)C(=O)Nc1ccc2nc3n(c(=O)c2c1)CCCCC3` gave PINK1 expr mod inactive, KB-3-1 cytotox inactive and KB-V1 MDR tox inactive.
`Cc1nn(-c2ccc(N3CCCCC3)nn2)c(C)c1CCC(=O)NCc1ccc(Cl)cc1` gave PINK1 expr mod inactive.
CN(C)S(=O)(=O)c1cccc(NC(=O)COc2ccccc2C(=O)Nc2ccccc2)c1 was read as PINK1 expr mod inactive, KB-3-1 cytotox inconclusive and KB-V1 MDR tox 16µM.
For Cc1ccc(Cn2c(=O)n(-c3cccc(C(F)(F)F)c3)c(=O)c3c(C)c(C)sc32)c(C)c1 the results were PINK1 expr mod inactive, KB-3-1 cytotox inactive and KB-V1 MDR tox inactive.
`N#Cc1ccc(OCC(O)CN2CCN(c3ncc(C(F)(F)F)cc3Cl)CC2)cc1` (stereo not drawn) gave PINK1 expr mod inactive, KB-3-1 cytotox 15µM, KB-V1 MDR tox 7.3µM, SW480 rereplic inactive, MCF10A rereplic inconclusive and PTAP TSG101 blk inactive.
`C=CCn1c(SCC(=O)Nc2cc(NC(C)=O)ccc2OC)nnc1-c1ccccn1` gave PINK1 expr mod inactive, KB-3-1 cytotox inactive, KB-V1 MDR tox inactive, SW480 rereplic inactive, MCF10A rereplic inactive and PTAP TSG101 blk inactive.
`Cc1ccc(C(=O)c2ccc(C)cc2)cc1` gave PINK1 expr mod inactive, KB-3-1 cytotox inactive, KB-V1 MDR tox inactive, SW480 rereplic inactive, MCF10A rereplic inactive and PTAP TSG101 blk inactive.
Screening CC(C)c1ccc2[nH]c3c(c2c1)CCC/C3=N\NC(=O)c1ccncc1 returned PINK1 expr mod inactive, KB-3-1 cytotox inconclusive, KB-V1 MDR tox inconclusive, SW480 rereplic inactive, MCF10A rereplic inactive and PTAP TSG101 blk inactive.
For Cc1ccccc1Nc1nnc(SCC2CCCCO2)s1 (stereo not drawn) the results were PINK1 expr mod inactive, KB-3-1 cytotox inactive, KB-V1 MDR tox inactive, SW480 rereplic inactive, MCF10A rereplic inactive and PTAP TSG101 blk inactive.
`CC1=C(C(=O)Nc2cc(C(=O)NCc3ccccc3)ccc2C)SCCO1` gave PINK1 expr mod inactive, KB-3-1 cytotox inactive and KB-V1 MDR tox 20.6µM.
COc1ccc(-c2nc(C)c(CCNC(=O)c3ccccc3Br)s2)cc1OC was read as PINK1 expr mod inactive.
Screening Cn1c(=O)[nH]c2cc(-c3noc(-c4cccc(Cl)c4)n3)ccc21 returned PINK1 expr mod inactive, KB-3-1 cytotox inactive and KB-V1 MDR tox inactive.
COc1ccc(-c2nnc(NC(=O)c3ccc(S(=O)(=O)N4CCc5ccccc5C4)cc3)o2)cc1 was read as PINK1 expr mod inactive, KB-3-1 cytotox inconclusive, KB-V1 MDR tox 10µM, SW480 rereplic inconclusive, MCF10A rereplic inactive and PTAP TSG101 blk inactive.
For O=C(NC(=S)Nc1ccccc1N1CCCC1)c1ccc([N+](=O)[O-])cc1 the results were PINK1 expr mod inactive, KB-3-1 cytotox inactive, KB-V1 MDR tox inconclusive, SW480 rereplic inactive, MCF10A rereplic inactive and PTAP TSG101 blk inactive.
CCOC(=O)c1c(N2C(=O)C=CC2=O)sc(C)c1C was read as KB-3-1 cytotox inactive, KB-V1 MDR tox inactive, SW480 rereplic 9.2µM, MCF10A rereplic 2.9µM and PTAP TSG101 blk inactive.
Screening Cc1ccc(S(=O)(=O)Nc2ccccc2N2CCCCC2)cc1 returned PINK1 expr mod inactive, KB-3-1 cytotox inconclusive, KB-V1 MDR tox inconclusive, SW480 rereplic inconclusive, MCF10A rereplic 16µM and PTAP TSG101 blk inactive.

Bioassay records from PubChem BioAssay.
